Compounds with a hit are over-represented: about 0.87% of the library has one in this group of screens.
TLR4-MyD88 BLA: TLR4-MyD88 interaction inhibition in cells | inhibition, % at 8.4 µM | O00206+Q99836 | 0.18% of 200,000 active | HeLa CL3-4 TLR4/MyD88 BLA complementation, FRET ratio; in the data active = inhibition above about 25%;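 note: 0% = vehicle and 100% = reference inhibitor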
IDE cell inh: cellular human IDE inhibition. P14735. HEK cells, FAbetaB cleavage, fluorescence polarization. inhibition, % at 5.59 µM. 0.41% of 320,000 active;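 active = percent inhibition above the average of all tested compounds plus 3 SD, set per screening campaign, cut at about 16% in these data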;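 note: IDE supplied by intact live HEK cells; FP after avidin binding of uncleaved biotin substrate so inhibition keeps polarization high; 0% = DMSO wells and 100% = 60 µM reference IDE inhibitor Ii1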
Target sequence (P14735 whole entry, looked up): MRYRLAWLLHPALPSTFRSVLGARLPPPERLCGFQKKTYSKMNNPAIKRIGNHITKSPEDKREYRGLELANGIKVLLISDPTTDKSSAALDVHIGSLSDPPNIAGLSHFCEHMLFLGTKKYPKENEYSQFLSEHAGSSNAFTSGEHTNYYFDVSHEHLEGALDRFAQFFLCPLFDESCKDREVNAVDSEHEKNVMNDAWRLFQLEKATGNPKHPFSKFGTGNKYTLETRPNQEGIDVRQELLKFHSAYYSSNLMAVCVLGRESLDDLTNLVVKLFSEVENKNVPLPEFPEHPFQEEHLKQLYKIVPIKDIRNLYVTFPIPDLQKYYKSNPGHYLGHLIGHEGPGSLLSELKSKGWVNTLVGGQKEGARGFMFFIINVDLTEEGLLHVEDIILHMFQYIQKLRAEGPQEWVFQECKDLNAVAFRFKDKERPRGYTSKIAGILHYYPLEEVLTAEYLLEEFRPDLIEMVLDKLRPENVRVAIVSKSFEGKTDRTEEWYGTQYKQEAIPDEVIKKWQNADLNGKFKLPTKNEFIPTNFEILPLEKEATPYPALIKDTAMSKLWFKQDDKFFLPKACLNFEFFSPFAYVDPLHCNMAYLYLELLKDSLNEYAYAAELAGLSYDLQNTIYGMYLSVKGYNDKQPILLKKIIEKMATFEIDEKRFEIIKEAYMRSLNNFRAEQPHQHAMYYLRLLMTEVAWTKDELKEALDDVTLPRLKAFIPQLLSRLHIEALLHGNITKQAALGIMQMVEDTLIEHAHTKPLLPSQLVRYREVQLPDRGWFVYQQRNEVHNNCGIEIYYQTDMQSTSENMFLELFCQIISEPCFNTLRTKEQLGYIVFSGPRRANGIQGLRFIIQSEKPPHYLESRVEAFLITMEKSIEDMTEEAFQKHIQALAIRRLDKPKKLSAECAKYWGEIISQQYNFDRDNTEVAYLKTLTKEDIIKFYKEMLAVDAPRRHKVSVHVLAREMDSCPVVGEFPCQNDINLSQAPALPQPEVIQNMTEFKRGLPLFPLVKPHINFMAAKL
NOD2-RIPK2 inh: NOD2-RIPK2 protein interaction inhibition; O43353; CHO BLA complementation NOD2-RIPK2, CCF4 ratio; inhibition, % at 4.98 µM; 0.38% of 360,000 active; AID 624267; in the data active = inhibition above about 21%;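 note: 0% = vehicle only and 100% = reference blocker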
IDE cell activ: activators of human insulin-degrading enzyme in cells; HEK cells, FAbeta-B cleavage, fluorescence polarization; 0% vehicle, 100% cell-free pure enzyme wells; 0.073% of 340,000 active; AID 493087; activation, % at 5.96 µM;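 active = activation above the mean of all tested compounds plus 3 SD, set per screening campaign, cut at about 17% in these data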
TLR9-MyD88 inh: inhibitors of human TLR9-MyD88 binding; Q9NR96+Q99836; 0.21% of 340,000 active; inhibition, % at 4.98 µM; CHO BLA complementation TLR9-MyD88, CCF4 FRET ratio;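 active = inhibition above the mean over all tested compounds plus 3 SD, cut at about 21% in these data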;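 note: 0% = DMSO only wells and 100% = clavulanate BLA inhibitor control wells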
NOD2-RIPK2 conf: NOD2-RIPK2 interaction inhibition confirmed; shares compounds with NOD2-RIPK2 inh; CHO cells, NOD2-RIPK2 BLA complementation, CCF4 FRET; inhibition, % at 4.98 µM; 70% of 1,200 active;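 active = mean inhibition across replicates above a set limit taken from the earlier primary screen, cut at about 21% in these data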;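 note: 0% = DMSO-only wells and the high end = clavulanate BLA-blocked wells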
BLA counter: counter-screen for NOD2-RIPK2 interaction inhibitors: BLA reporter. shares compounds with NOD2-RIPK2 inh. CHO BLA reporter, CCF4 FRET ratio, counterscreen. inhibition, % at 4.98 µM. 57% of 1,200 active. AID 624371;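 active = mean inhibition above the low-control mean inhibition plus three low-control SD, cut at about 11% in these data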;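 note: 0% = DMSO only wells and 100% = clavulanate high control wells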
The depositor's hits bear a star; . = no result shown.

SMILES	TLR4-MyD88 BLA	IDE cell inh	NOD2-RIPK2 inh	IDE cell activ	TLR9-MyD88 inh	NOD2-RIPK2 conf	BLA counter
Cc1ccccc1-n1ncc(C(C)NC(=O)c2ccccc2)c1C (configuration not stated)	-13	5	-5	2	2	.	.
Cc1nn(C(=O)CCCC(=O)NCc2ccccc2)c2ccccc12	.	2	4	1	-3	.	.
COc1ncnc2c1ncn2CCCN1CCN(Cc2ccc(C)cc2)CC1	.	.	-1	.	-4	.	.
O=C(/C=C/N1CCOCC1)c1coc2ccccc12	2	7	29*	7	-5	-2	-8
Cc1cccc(C)c1NC(=O)C1(C)CN(S(C)(=O)=O)CC(=O)N1Cc1cccs1 (configuration not stated)	.	.	-18	.	.	.	.
O=C(/C=C1\C(=O)Nc2ccccc21)/C=C1\C(=O)Nc2ccccc21	.	.	25*	-13	14	74*	16*
NC(=O)c1ccc2c(=O)c(O)c(-c3cc(Cl)c(N)c(Cl)c3)[nH]c2c1	.	-2	38*	4	14	30*	29*
O=C(NC1CCCCC1)C(c1ccncc1)n1c(=O)c(-c2ccccc2)nc2ccccc21 (configuration not stated)	.	.	-4	.	.	.	.
O=C1/C(=C\c2ccc(Cl)c(Cl)c2)CN(C(=O)CCN2CCOCC2)C/C1=C/c1ccc(Cl)c(Cl)c1	.	.	39*	2	-7	76*	5
O=C(Nc1cnccn1)c1csc2ccccc12	-3	4	33*	-5	-1	-4	-3
O=C(Cc1csc(Nc2nc(=S)[nH]c3ccccc23)n1)NCCCN1CCN(c2ccccc2F)CC1	6	2	47*	1	20	46*	54*
O=C(NN=C1CCCC1)c1sc2ccccc2c1Cl	-4	-8	0	3	7	.	.
CC(C)(C)NC(=O)C(c1ccncc1)n1c(=O)c(-c2cc3ccccc3[nH]2)nc2ccccc21 (configuration not stated)	.	.	49*	.	.	48*	68*
CCC(CC)COC(=O)C(C#N)c1nc2ccccc2nc1N1CCN(CC)CC1 (configuration not stated)	3	-1	22*	2	-7	21*	15*
O=C(NCc1ccccc1)C1Cc2c(-c3ccc(Cl)cc3)ccnc2O1 (configuration not stated)	.	.	21*	.	.	18	1
Cc1ccc(S(=O)(=O)Oc2ccccc2/C=N/NC(N)=S)cc1	-9	4	24*	-3	-4	11	0
O=C(c1ccc(Cl)cc1)c1c[nH]c(C(=O)NNc2cccc(Cl)n2)c1	8	2	23*	11	5	1	2
CC(c1ccccc1)n1c(CCCO)nc2ccccc21 (configuration not stated)	.	.	24*	2	-6	2	-1
CC(C)C[C@H]1CN(CCCC[C@@H]2CNC(=O)C(=O)N2Cc2ccccc2)C(=O)C(=O)N1CC1CCCCC1	.	.	1	.	.	.	.
COc1cccc(-c2cnc3c(NC(C)=O)cc(-c4cc(OC)c(OC)c(OC)c4)cn23)c1	.	.	8	.	.	.	.
CCCN1C(=O)/C(=C/c2ccc(OCC(=O)OCC)cc2)NC1=S	-7	.	-3	5	-2	.	.
O=C1NC[C@H](CCCCN2CCN(CCc3ccccc3)C(=O)C2=O)N(Cc2ccccc2)C1=O	.	.	-6	.	.	.	.
N#CC1C(=O)c2ccccc2C1c1ccccc1 (configuration not stated)	.	.	48*	-11	7	-6	0
O=C1c2ccccc2/C(=C\C#Cc2ccccn2)N1c1ccccc1	.	-2	4	4	1	.	.
O=C(NC(=S)Nc1sc2c(c1C(=O)O)CCCC2)c1ccccc1	.	0	35*	-3	-1	1	-7
SMILES	TLR4-MyD88 BLA	IDE cell inh	NOD2-RIPK2 inh	IDE cell activ	TLR9-MyD88 inh	NOD2-RIPK2 conf	BLA counter
COc1ccc(C2C(C(=O)c3ccco3)=C(O)C(=O)N2CC2CCCO2)c(OC)c1 (configuration not stated)	.	-2	-6	4	-13	.	.
COc1ncc(-c2ccc(N3C(c4ccc([N+](=O)[O-])cc4)=Cc4ccccc4C3CC(C)=O)cc2)cn1 (configuration not stated)	.	.	34*	.	.	13	18*
O=C1OCCN1C(=O)[C@H]1[C@H](c2ccccc2)C(c2cccc(Cl)c2)=NN1c1ccccc1	.	.	27*	-1	-14	14	38*
Nc1c(C(=O)Nc2ccc(F)cc2)sc2nc(-c3ccco3)ccc12	6	-1	8	-9	15	.	.
O=C(COC(=O)c1ccc(Br)o1)NCc1ccc(Cl)cc1	.	1	0	-6	-1	.	.
CCN(CC)Cc1c(O)ccc2cc(-c3nc4ccccc4n3C)c(=O)oc12	.	3	29*	-1	-2	35*	56*
O=C(CN1C(=O)/C(=C\c2cccs2)SC1=S)Nc1cccc(C(=O)O)c1	.	4	-23	-5	-9	.	.
NC(CSC(c1ccccc1)(c1ccccc1)c1cccc2ccccc12)C(=O)O (configuration not stated)	.	.	-1	3	1	.	.
O=c1sc(/C=N/Nc2ccccc2)c(Cl)n1Cc1ccccc1	-8	-2	29*	-3	-7	5	1
CCCCCNC(=O)C(c1ccccc1)n1c(=O)c(-c2cc3ccccc3[nH]2)nc2ccccc21 (configuration not stated)	.	.	46*	.	.	40*	64*
COc1ccc(OC)c(C2C(C(=O)c3ccco3)=C(O)C(=O)N2CC2CCCO2)c1 (configuration not stated)	.	-2	21*	4	7	1	0
O=C(Nc1ccc(C(F)(F)F)cc1)c1csc(-c2ccncc2)n1	-9	-2	8	-2	3	.	.
O=CNc1ccc2c3c(cccc13)-c1ccccc1-2	.	.	29*	-3	1	24*	38*
CC(NC(=O)CCc1nnc(-c2ccc(-c3ccccc3)cc2)o1)c1nccs1 (configuration not stated)	10	8	-3	-7	-5	.	.
O=C(NC1CCCCC1)C(c1ccc(C(F)(F)F)cc1)n1c(=O)c(-c2cc3ccccc3[nH]2)nc2ccccc21 (configuration not stated)	.	.	41*	.	.	36*	66*
C=CCn1c(-c2oc3nc(-c4ccccc4)cc(-c4ccccc4)c3c2N)n[nH]c1=S	8	-3	34*	4	1	87*	88*
O=c1c(-c2ccccc2)c[nH]n1-c1cccc([N+](=O)[O-])c1	-5	2	2	1	4	.	.
CCN1CCN(c2ccc(S(=O)(=O)N3CCCCC3)cc2NC(=O)c2ccc(C)o2)CC1	.	4	2	3	5	.	.
COc1ccccc1CNc1nc(Nc2cccc(-c3cnco3)c2)c2sccc2n1	.	.	-2	.	.	.	.
O=C(COC(=O)c1cccc(Br)c1)NCc1ccco1	.	3	-5	0	-7	.	.
